# Screening results from PubChem BioAssay.
# eIF4H inh: inhibitors of RNA binding by human eIF4H | eIF4H fluorescence polarization binding assay | Q15056 | AID 2012 | hit rate 0.94% among 290,000 | inhibition, % at 35 µM;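 note: calls also rest on retests at 20 µM and on dose response follow-up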
# CRFR2-BP antag: CRF-BP/CRF-R2 complex antagonism; HEK293 CRF-R2/CRF-BP, CRF-induced calcium fluorescence; inhibition, % at 11.8 µM; hit rate 0.59% among 350,000;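 active = inhibition of the ligand-induced calcium signal above about 50% at the single tested concentration, limit read from the data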
# PABP polyA inh: PABP-poly(A) binding inhibition | AID 2014 | PABP-poly(A) RNA binding, fluorescence polarization | P11940 | inhibition, % at 35 µM | hit rate 1% among 290,000;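 note: calls also rest on retests at 20 µM and on dose response follow-up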
# Target sequence (P11940 whole entry, looked up): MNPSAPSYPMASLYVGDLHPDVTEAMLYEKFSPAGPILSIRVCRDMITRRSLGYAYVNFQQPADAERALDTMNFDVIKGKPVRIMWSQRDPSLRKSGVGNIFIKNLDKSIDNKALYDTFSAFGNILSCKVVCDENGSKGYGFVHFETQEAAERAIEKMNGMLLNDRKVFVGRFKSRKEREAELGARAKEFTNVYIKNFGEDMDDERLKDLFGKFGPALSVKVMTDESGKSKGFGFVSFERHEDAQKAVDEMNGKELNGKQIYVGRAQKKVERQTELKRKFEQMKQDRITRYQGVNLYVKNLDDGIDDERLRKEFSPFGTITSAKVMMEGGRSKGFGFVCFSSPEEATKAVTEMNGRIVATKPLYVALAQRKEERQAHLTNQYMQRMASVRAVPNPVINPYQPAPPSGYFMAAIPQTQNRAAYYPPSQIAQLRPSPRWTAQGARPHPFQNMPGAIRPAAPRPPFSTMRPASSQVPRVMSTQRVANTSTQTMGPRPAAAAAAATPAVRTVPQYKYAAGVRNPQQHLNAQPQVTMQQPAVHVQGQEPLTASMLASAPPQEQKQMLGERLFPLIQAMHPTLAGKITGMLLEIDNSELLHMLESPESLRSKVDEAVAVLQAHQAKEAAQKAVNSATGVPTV
# PABP1 MLLE inh: inhibitors of microRNA-mediated deadenylation, human PABP1 MLLE binding; hit rate 0.36% among 360,000; AID 588489; inhibition, % at 20 µM; GST-MLLE / FITC-PAM2 fluorescence polarization; in the data active = inhibition above about 35%, passing the limit was not always enough;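 note: plate controls were DMSO wells with GST-MLLE for no effect and wells lacking GST-MLLE protein for full effect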
# PHOSPHO1 block: inhibitors of human PHOSPHO1 phosphatase; AID 1565; inhibition, % at 13.3 µM; Q8TCT1; hit rate 1.1% among 290,000; recombinant PHOSPHO1, absorbance phosphatase assay; in the data active = inhibition above about 60%
# * marks the source's active call; other numbers are inactive results; ? = inconclusive; nt = no result shown; + = active, no number. Only some compounds are listed: those with a hit (about 2.6% of all), similar ones and a draw of the others. Unless noted, the rule behind the calls is not given here.
SMILES,eIF4H inh,CRFR2-BP antag,PABP polyA inh,PABP1 MLLE inh,PHOSPHO1 block
O=C(O)c1cc(-c2ccc3c(c2)OCCO3)n[nH]1,-4,5,6,5,60*
CCCCn1c(-c2cccnc2)n[nH]c1=S,-3,8,10,-13,-10
O=C(N/N=C/c1c[nH]c2ccccc12)C1CC(=O)N(c2ccccc2)C1 (stereo not drawn),8,-4,-5,-14,73*
Cc1c(C(=O)O)cccc1-n1c(C)cc(C=O)c1C,72*,6,-8,-6,-10
CC(C)CCCCCCCCCCCCC(=O)NCC(=O)NC1C(O)C(O)C(Nc2ncnc3nc[nH]c23)OC1C(O)CO (stereo not drawn),nt,12,nt,-2,nt
O=C(c1ccc(N2CCOCC2)c([N+](=O)[O-])c1)N1CCCCC1,-4,5,0,15,74*
COCCn1c(C)cc(/C=C2\NC(=S)N(C)C2=O)c1C,65,2,2.8*,-62,5
COc1ccc2[nH]c(=O)c(CN(Cc3nnnn3Cc3ccco3)C3CCCCC3)cc2c1,9,16,38,9,43
CC(=O)c1ccc(-c2cnc3c(NC=O)cc(-c4cnn(C)c4)cn23)cc1,nt,nt,nt,-10,nt
CC1(C(=O)Nc2ccccc2)CCN1C(=O)C1(c2ccccc2)CC1 (stereo not drawn),nt,nt,nt,3,nt
O=C(Cn1cc(F)c(=O)[nH]c1=O)c1ccco1,nt,-7,nt,13,nt
O=C1NN(c2ccc(F)cc2)C(=O)/C1=C\c1cnn(-c2ccccc2)c1,5,nt,-1,nt,32
CCCCN(C)c1c(C)nc2ccc(C(=O)NCc3ccc4c(c3)OCO4)cn12,nt,nt,nt,-12,nt
CC(=O)NC(Cc1ccccc1)C(=O)OCC(=O)c1ccc(Cl)cc1 (stereo not drawn),+,1,99*,-12,-6
COc1cc2c(cc1NC(=O)COC(=O)CNC(=O)c1ccccc1)oc1ccccc12,-2,76*,-12,3,41
Cc1cc(=O)cc(C)n1-c1ccccc1N1CCOCC1,5,7,-4,-1,4
CN(C)S(=O)(=O)c1ccc(N2CCCC2)c(C(=O)Nc2nc3ccccc3s2)c1,-2,0,62,-11,-16
Cc1ccc(NC(=S)N(CCCN2CCN(C)CC2)Cc2cccs2)cc1,-7,-3,8,-44,32
NC1=C(Br)C(=O)c2ncccc2C1=O,nt,11,nt,39*,nt
Cc1ccccc1NC(=O)CSc1nnc(-c2ccco2)c(-c2ccco2)n1,99*,-5,69*,21,41
CCOc1ccc(NS(=O)(=O)c2cccs2)cc1S(=O)(=O)N1CCCC1,nt,8,nt,5,nt
O=C(COc1ccc(Cl)cc1)Nc1nnc(-c2ccco2)o1,-5,-2,-5,9,-21
N#C/C(=C\c1cccnc1)C(=O)Nc1ccccc1[N+](=O)[O-],66*,5,55*,-22,20
Cn1c(-c2ccc(-c3ccccc3)cc2)c[nH]c1=S,-2,108*,-12,-95,95*
NS(=O)(=O)c1ccc(NC(=S)NCCc2ccccc2)cc1,11,-8,6,24,-52
SMILES,eIF4H inh,CRFR2-BP antag,PABP polyA inh,PABP1 MLLE inh,PHOSPHO1 block
Cc1nc(SCC(=O)N2CCN(c3ccccn3)CC2)c(C#N)c(C)c1C,nt,2,nt,-2,nt
Cc1ccc(NC(=S)N/N=C2/CCCCc3ccccc32)cc1,18,-14,6,42*,25
N#Cc1c(SCc2ccc(Cl)cc2)sc(C(=O)c2ccccc2)c1N,-16,4,8,10,89*
COc1cc(CNC(=O)Nc2nc(C(N)Cc3ccc(Cl)cc3)cs2)cc(OC)c1OC (stereo not drawn),nt,nt,nt,15,nt
COc1ccc2cc(C(c3nnnn3Cc3ccccc3)N3CCCCCC3)c(=O)[nH]c2c1 (stereo not drawn),-9,-19,29,9,94*
O=C(CSC1=Nc2ccccc2C2=NC(CC(=O)NC3CCCCC3)C(=O)N12)NCc1ccco1 (stereo not drawn),?,-1,?,49*,46
O=C(CSc1ncn[nH]1)c1ccc2c(c1)OCCO2,-9,12,2,35,-3
C[C@H](NC(=O)[C@@H]1Cc2ccccc2CN1)C(=O)NC1CCCCC1,-10,93*,8,-6,38
CN(C)c1ccc(/C=C/c2ccc3ccccc3n2)cc1,109,-90,67,-18,32
COc1ccc(C2CC(=O)C=C(NCc3ccccc3)C2)cc1 (stereo not drawn),-6,-11,-4,2,27
O=C(NC(Sc1ccc(Cl)cc1)C(=O)O)c1ccccc1 (stereo not drawn),nt,-15,nt,40*,nt
CCCNC(=O)C1(C)CCN(C(=O)c2cccc(C#N)c2)C1 (stereo not drawn),nt,nt,nt,9,nt
CCN(CC)S(=O)(=O)c1cccc(-c2nnc(SCC(=O)c3ccc(Cl)s3)n2C)c1,-5,-3,-5,-88,64*
CNc1ccc(-c2cc(OC)ccc2OC)cn1,nt,nt,nt,-4,nt
Cc1cc[n+](CC(=O)c2ccc(NC(=O)c3ccccc3)cc2)cc1,2,-6,-7,16,-13
CC(C)(C)c1cc(C(c2cccnc2)N2CCN(CCO)CC2)cc(C(C)(C)C)c1O (stereo not drawn),6,-2,-3,22,23
COc1ccc(N2c3ccccc3CN(Cc3ccccc3)[C@@H](C)[C@H]2Cc2cccnc2)cc1,nt,8,nt,12,nt
COc1ncnc2c1NC1=C(S2)C(=NCCC(=O)O)CC(C)(C)C1,17,0,7,94,52
CCN(C(=O)Nc1ccccc1)c1ccccc1,3,6,18,3,4
CCCCNC(=S)Nc1ccc(OC)nc1,?,7,23,41*,-10
O=C(COC(=O)c1ccccc1O)Nc1ncc(Cl)cc1Cl,74,-8,+,0,5
CCCCCC(=O)Nc1nc(C)c(-c2csc(Nc3cc(OC)ccc3OC)n2)s1,-8,-12,-10,-17,50
COc1cc(NS(=O)(=O)c2ccc(NC(=S)NC(=O)c3ccco3)cc2)nc(OC)n1,-2,-3,2,38,19
COCCNC(=O)C1CCCN(C(=O)c2ccc(SC(F)(F)F)cc2)CC1 (stereo not drawn),nt,nt,nt,5,nt
CCOc1ccc(C(C)=O)cc1CSc1nnc(-c2ccoc2C)n1N,0,-7,5,-49,75*
O=[N+]([O-])c1ccc(N2CCCC2)cc1NCc1ccccc1,-1,18,-2,3,22
CCOC(=O)c1c(=O)n(O)c2ccc(C)cc2[n+]1[O-],104*,13,125*,-54,68*
CC1(C)C(=O)Nc2ccccc2N1C(=O)COc1ccc(S(=O)(=O)N2CCOCC2)cc1Cl,64,1,21*,-20,-7
